One may read the AC50 as the concentration at which the activity in the assay is half-maximal.

Test [1] in a line: ATG_GLI_CIS: Attagene CIS-FACTORIAL HepG2 Assay for human Zinc Finger Protein GLI1 (AID 2282945). The following applies: HepG2, Attagene cis-factorial reporter mRNA, GLI element; actives raise or lower the signal. In short, it runs like this:
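HepG2 cells transiently transfected with cis-promoter multiplexed reporter units report endogenous transcription factor activity. After 24 h chemical exposure, reporter mRNA was quantified by RT-PCR, 6-FAM labelling, HpaI digestion and capillary electrophoresis, with bidirectional fitting against DMSO.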

The target of test [2] is Bile acid receptor (Homo sapiens) (UniProt Q96RI1). Nature of the test: ATG_IR1_CIS: Attagene CIS-FACTORIAL HepG2 Assay for human Nuclear Receptor Subfamily 1 Group H Member 4 (NR1H4), IR1 submotif (AID 2282946). The following applies: IR1 reporter transcription, actives raise or lower the signal. In short, it runs like this:
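Readout: reporter transcript levels by RT-PCR with fluorescent capillary electrophoresis, from HepG2 cells transiently transfected with multiplexed cis-regulated reporters and dosed 24 h. Gain- or loss-of-signal fitted versus DMSO negative control.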

A short description of test [3]: ATG_GRE_CIS: Attagene CIS-FACTORIAL HepG2 Assay for human Glucocorticoid Response Elements (GRE) (AID 2282947). Conditions: HepG2 GRE cis-reporter, Attagene multiplex mRNA; actives raise or lower the signal. An outline of the steps: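 HepG2, transient cis-reporter transfection, 24 h. Reporter mRNA: RT-PCR then CE, fluorescence. Fit both directions vs DMSO.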
A short description of test [4]: ATG_ISRE_CIS: Attagene CIS-FACTORIAL HepG2 Assay for human Interferon Regulatory Factor 1 (IRF1) binding to an Interferon-Stimulated Response Element (ISRE) (AID 2282948). Conditions: HepG2 ISRE cis-reporter (Attagene), mRNA transcription readout; actives raise or lower the signal. In short, it runs like this: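 Uses HepG2 liver cells transfected with cis-regulated reporters and measures mRNA 24 h post-dosing through RT-PCR, primer-extension labelling and capillary electrophoresis, with DMSO as negative control.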

Test [5] in a line: ATG_M_32_CIS: Attagene CIS-FACTORIAL HepG2 Assay for M32 Transcription Factor (Internal Marker) (AID 2282949).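 Note: background control marker of the multiplexed CIS panel rather than a real target.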 Conditions: HepG2 Attagene cis-factorial M32 reporter, mRNA; actives raise or lower the signal. An outline of the steps:
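Using DMSO as baseline, bidirectional curve fits were applied to reporter mRNA signals. These came from transiently transfected HepG2 cells exposed for 24 h, with RNA analysed by RT-PCR, FAM primer extension, HpaI digestion and CE.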

Test [6] is described as follows: ATG_M_06_CIS: Attagene CIS-FACTORIAL HepG2 Assay for M06 Transcription Factor (Internal Marker) (AID 2282950). Conditions: HepG2 Attagene CIS-FACTORIAL M06 internal marker reporter; actives raise or lower the signal. In short, it runs like this:
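HepG2 cells transiently transfected with cis-regulated multiple reporter transcription units were exposed to chemical for 24 h; reporter mRNA was quantified by RT-PCR, 6-FAM primer labelling, HpaI digestion and capillary electrophoresis, fitted bidirectionally against DMSO.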

Test [7] concerns the target Hypoxia-inducible factor 1-alpha (Homo sapiens) (UniProt Q16665). In words: ATG_HIF1a_CIS: Attagene CIS-FACTORIAL HepG2 Assay for human Hypoxia Inducible Factor 1 (HIF1A) (AID 2282951). Conditions: HepG2 Attagene cis-factorial HIF1a reporter transcription; actives raise or lower the signal. In short, it runs like this: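 In this multiplexed cell assay, HepG2 cells bearing transfected cis reporters are dosed for 24 h and reporter mRNA is read by RT-PCR plus capillary electrophoresis; signal increases and decreases are both scored against DMSO.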

For test [8], the target named is Hepatocyte nuclear factor 6 (Homo sapiens) (UniProt Q9UBC0). Nature of the test: ATG_HNF6_CIS: Attagene CIS-FACTORIAL HepG2 Assay for human Hepatocyte Nuclear Factor 6 (HNF6) (AID 2282952). Conditions: HepG2 Attagene cis-factorial HNF6 reporter transcription; actives raise or lower the signal. An outline of the steps:
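Readout: fluorescent reporter-transcript fragments resolved by capillary electrophoresis after RT-PCR, reflecting endogenous factor activity in transfected HepG2. Exposure 24 h. Gain or loss of signal fitted bidirectionally against DMSO.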

The target of test [9] is Heat shock factor protein 1 (Homo sapiens) (UniProt Q00613). Nature of the test: ATG_HSE_CIS: Attagene CIS-FACTORIAL HepG2 Assay for human Heat Shock Transcription Factor 1 (HSE) (AID 2282953). Conditions: HepG2 HSE cis-reporter, Attagene RNA transcription; actives raise or lower the signal. In short, it runs like this:
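HepG2 cells transiently transfected with multiple reporter transcription units under cis-regulatory promoter control, measuring endogenous transcription factor activity. After 24 h chemical exposure, reporter mRNA quantified by RT-PCR, fluorescent labelling, HpaI digestion and capillary electrophoresis; bidirectional fit versus DMSO.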

Test [10] can be described thus: ATG_MRE_CIS: Attagene CIS-FACTORIAL HepG2 Assay for human Metal Responsive Element (MRE) (AID 2282954). The following applies: HepG2 MRE cis-reporter transcription, Attagene multiplex; actives raise or lower the signal. An outline of the steps: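 Readout: capillary electrophoresis of 6-FAM-labelled, HpaI-digested RT-PCR reporter products. System: HepG2 cells carrying transient multiplexed cis reporters, dosed 24 h. Analysis: bidirectional fit, DMSO baseline.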

For test [11], the target named is Paired box protein Pax-6 (Homo sapiens) (UniProt P26367). In words: ATG_Pax6_CIS: Attagene CIS-FACTORIAL HepG2 Assay for human Paired Box 6 (PAX6) (AID 2282956). The following applies: HepG2 CIS-FACTORIAL PAX6 reporter transcription, RNA readout; actives raise or lower the signal. An outline of the steps: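 DMSO-referenced bidirectional fits of reporter mRNA fluorescence; HepG2 with transient cis-promoter MRTUs, 24 h post-dose, RT-PCR plus capillary electrophoresis detection.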
Paired box protein Pax-6 (Homo sapiens), sequence (P26367 whole entry, looked up): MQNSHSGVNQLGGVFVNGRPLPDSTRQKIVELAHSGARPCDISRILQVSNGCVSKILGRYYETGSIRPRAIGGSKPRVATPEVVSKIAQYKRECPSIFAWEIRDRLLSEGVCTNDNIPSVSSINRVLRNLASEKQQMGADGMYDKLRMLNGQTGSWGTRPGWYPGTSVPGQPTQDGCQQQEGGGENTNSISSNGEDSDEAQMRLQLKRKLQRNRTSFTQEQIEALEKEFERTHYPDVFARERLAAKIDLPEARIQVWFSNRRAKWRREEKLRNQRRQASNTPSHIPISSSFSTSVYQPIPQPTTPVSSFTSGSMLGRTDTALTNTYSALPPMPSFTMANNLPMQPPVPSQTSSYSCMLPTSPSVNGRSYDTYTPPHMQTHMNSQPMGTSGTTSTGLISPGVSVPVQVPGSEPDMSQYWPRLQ

A short description of test [12]: ATG_PXRE_CIS: Attagene CIS-FACTORIAL HepG2 Assay for human Pregnane X Receptor Element (PXRE) (AID 2282957). Conditions: HepG2 Attagene CIS-FACTORIAL PXRE reporter, mRNA; actives raise or lower the signal. In short, it runs like this: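 Read-out: fluorescence of reporter-specific RT-PCR products resolved by capillary electrophoresis, fitted bidirectionally relative to DMSO. Human HepG2 liver cells carried transfected cis-promoter reporter units and were exposed to chemicals for 24 h.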

The nature of test [13]: ATG_RORE_CIS: Attagene CIS-FACTORIAL HepG2 Assay for human RAR-related Orphan Receptor Element (RORE) (AID 2282959). The following applies: HepG2 Attagene cis-factorial RORE reporter, mRNA; actives raise or lower the signal. An outline of the steps:
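Fluorescence intensity of reporter-specific cDNA fragments, separated by capillary electrophoresis, gives the signal. Source: HepG2 liver cells transiently transfected with cis-element reporters and exposed 24 h; DMSO-normalized bidirectional fit.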

Test [14] can be described thus: ATG_Sox_CIS: Attagene CIS-FACTORIAL HepG2 Assay for human SRY-box transcription factor (SOX) (AID 2282960). The following applies: HepG2 Attagene cis-factorial SOX reporter, mRNA; actives raise or lower the signal. An outline of the steps:
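After 24 h of chemical treatment, transfected HepG2 reporter cells are lysed for total RNA. Transcript levels come from RT-PCR with labelled primer extension and capillary electrophoresis, analysed bidirectionally versus DMSO.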

Test [15] addresses Transcription factor Sp1 (Homo sapiens) (UniProt P08047). Nature of the test: ATG_Sp1_CIS: Attagene CIS-FACTORIAL HepG2 Assay for human Specificity Protein 1 (Sp1) (AID 2282961). The following applies: HepG2 Sp1 cis-reporter transcription, actives raise or lower the signal. In short, it runs like this: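 Sp1-driven reporter mRNA, read as capillary electrophoresis fluorescence after RT-PCR, in transiently transfected HepG2 cells dosed for 24 h; signal change in either direction relative to DMSO.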

Test [16] in a line: ATG_SREBP_CIS: Attagene CIS-FACTORIAL HepG2 Assay for human Sterol Regulatory Element Binding (SREBP) (AID 2282962). The following applies: HepG2 Attagene cis-factorial SREBP reporter, mRNA; actives raise or lower the signal. An outline of the steps:
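In this cis-format assay, HepG2 liver cells express reporters controlled by promoter elements responsive to native transcription factors. Exposure lasts 24 h; reporter mRNA fluorescence from capillary electrophoresis gives the signal, fitted bidirectionally against DMSO.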

For test [17], the target named is Signal transducer and activator of transcription 3 (Homo sapiens) (UniProt P40763). Nature of the test: ATG_STAT3_CIS: Attagene CIS-FACTORIAL HepG2 Assay for human Signal Transducer and Activator of Transcription 3 (STAT3) (AID 2282963). The following applies: HepG2, Attagene cis-factorial STAT3 reporter transcription; actives raise or lower the signal. An outline of the steps:
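Uses human liver HepG2 transiently carrying cis-regulated reporter transcription units. Following 24 h dosing, reporter mRNA induction was detected by RT-PCR and capillary electrophoresis, analysed bidirectionally versus DMSO.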

A short description of test [18]: ATG_TA_CIS: Attagene CIS-FACTORIAL HepG2 Assay for human TA Basal Promoter (AID 2282964). The following applies: HepG2 Attagene CIS-factorial TA basal promoter reporter; actives raise or lower the signal. An outline of the steps: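 HepG2 cells transiently transfected with multiplexed cis-promoter reporter units, dosed 24 h. Reporter mRNA measured by RT-PCR, 6-FAM labelling, HpaI digestion and capillary electrophoresis; bidirectional fit versus DMSO baseline, serving as background control.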

The nature of test [19]: ATG_PBREM_CIS: Attagene CIS-FACTORIAL HepG2 Assay for human Phenobarbital-responsive Enhancer Module (PBREM) (AID 2282955). The following applies: HepG2 PBREM cis-reporter, Attagene multiplexed transcription; actives raise or lower the signal. In short, it runs like this: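 After a 24 h incubation with test chemical, transfected HepG2 cells yield total RNA; reporter-specific RT-PCR products are fluorescently labelled, HpaI-digested and resolved by capillary electrophoresis against ROX size standards.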

Test [20] is described as follows: ATG_PPRE_CIS: Attagene CIS-FACTORIAL HepG2 Assay for human Peroxisome Proliferator-activated Response Element (PPRE) (AID 2282958). The following applies: HepG2 PPRE cis-element reporter, Attagene transcription factor profiling; actives raise or lower the signal. An outline of the steps:
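Multiplexed reporter transcription units under cis-regulatory promoters were transfected into HepG2 cells to capture endogenous factor activity. A 24 h incubation preceded RNA isolation and fluorescent RT-PCR fragment analysis.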

The source made the active and inactive calls. Rule for the calls: active = hit-call score of the fitted dose curve at least 0.9, where 1 is the maximum; inactive = score below 0.9.

Hypoxia-inducible factor 1-alpha (Homo sapiens), sequence (Q16665 whole entry, looked up): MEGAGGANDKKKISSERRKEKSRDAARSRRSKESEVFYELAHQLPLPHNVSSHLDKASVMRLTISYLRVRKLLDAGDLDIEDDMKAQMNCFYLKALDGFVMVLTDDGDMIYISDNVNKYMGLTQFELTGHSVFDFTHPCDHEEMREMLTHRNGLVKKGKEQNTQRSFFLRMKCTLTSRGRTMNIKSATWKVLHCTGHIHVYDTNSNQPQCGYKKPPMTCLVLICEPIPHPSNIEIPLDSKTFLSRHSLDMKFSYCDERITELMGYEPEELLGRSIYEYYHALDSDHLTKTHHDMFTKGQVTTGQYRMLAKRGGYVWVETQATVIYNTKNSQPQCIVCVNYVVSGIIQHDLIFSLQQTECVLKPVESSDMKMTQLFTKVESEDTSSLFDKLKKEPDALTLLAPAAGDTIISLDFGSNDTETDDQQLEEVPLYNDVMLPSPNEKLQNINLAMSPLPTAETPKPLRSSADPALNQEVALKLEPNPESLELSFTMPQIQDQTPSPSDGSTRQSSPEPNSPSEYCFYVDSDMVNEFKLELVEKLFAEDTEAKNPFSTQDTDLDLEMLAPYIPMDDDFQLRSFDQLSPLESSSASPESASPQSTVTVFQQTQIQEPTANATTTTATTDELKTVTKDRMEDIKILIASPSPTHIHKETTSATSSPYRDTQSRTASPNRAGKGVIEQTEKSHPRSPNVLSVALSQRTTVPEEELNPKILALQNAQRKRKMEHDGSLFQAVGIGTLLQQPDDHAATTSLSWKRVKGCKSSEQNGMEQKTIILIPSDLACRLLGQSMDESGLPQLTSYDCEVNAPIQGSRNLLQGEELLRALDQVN
Signal transducer and activator of transcription 3 (Homo sapiens), sequence (P40763 whole entry, looked up): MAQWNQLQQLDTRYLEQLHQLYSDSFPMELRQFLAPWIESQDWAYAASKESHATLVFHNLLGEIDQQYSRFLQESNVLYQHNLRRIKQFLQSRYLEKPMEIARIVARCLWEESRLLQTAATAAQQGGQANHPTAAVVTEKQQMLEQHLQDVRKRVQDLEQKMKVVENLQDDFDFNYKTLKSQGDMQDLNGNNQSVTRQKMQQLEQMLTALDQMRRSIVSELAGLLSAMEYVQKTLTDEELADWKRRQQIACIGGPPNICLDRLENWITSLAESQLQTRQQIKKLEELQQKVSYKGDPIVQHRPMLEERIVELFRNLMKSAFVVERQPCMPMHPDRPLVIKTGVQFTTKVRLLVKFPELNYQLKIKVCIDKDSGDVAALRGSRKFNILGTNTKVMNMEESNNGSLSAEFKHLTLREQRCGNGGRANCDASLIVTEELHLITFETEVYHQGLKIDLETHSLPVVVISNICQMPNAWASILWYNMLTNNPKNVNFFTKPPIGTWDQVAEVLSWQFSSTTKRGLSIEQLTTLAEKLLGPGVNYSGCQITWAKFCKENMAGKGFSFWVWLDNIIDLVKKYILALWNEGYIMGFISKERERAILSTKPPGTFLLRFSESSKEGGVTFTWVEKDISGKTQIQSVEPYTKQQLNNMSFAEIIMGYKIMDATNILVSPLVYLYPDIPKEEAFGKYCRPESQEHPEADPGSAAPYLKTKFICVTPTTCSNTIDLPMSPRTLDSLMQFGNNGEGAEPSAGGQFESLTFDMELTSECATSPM
Heat shock factor protein 1 (Homo sapiens), sequence (Q00613 whole entry, looked up): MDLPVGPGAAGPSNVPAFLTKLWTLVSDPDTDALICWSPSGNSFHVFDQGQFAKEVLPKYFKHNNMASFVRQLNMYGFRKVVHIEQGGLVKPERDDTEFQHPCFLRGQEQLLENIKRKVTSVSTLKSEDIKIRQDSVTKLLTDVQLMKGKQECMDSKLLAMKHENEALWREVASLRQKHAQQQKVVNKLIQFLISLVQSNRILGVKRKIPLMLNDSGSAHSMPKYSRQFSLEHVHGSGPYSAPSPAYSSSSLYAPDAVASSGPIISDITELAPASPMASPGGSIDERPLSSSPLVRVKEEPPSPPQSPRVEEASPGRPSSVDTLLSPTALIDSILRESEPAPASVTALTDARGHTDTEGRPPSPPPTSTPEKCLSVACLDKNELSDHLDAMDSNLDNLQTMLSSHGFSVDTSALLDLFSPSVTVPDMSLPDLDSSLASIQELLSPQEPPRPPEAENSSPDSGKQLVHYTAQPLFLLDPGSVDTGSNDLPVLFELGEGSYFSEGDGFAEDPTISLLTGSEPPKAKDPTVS
Transcription factor Sp1 (Homo sapiens), sequence (P08047 whole entry, looked up): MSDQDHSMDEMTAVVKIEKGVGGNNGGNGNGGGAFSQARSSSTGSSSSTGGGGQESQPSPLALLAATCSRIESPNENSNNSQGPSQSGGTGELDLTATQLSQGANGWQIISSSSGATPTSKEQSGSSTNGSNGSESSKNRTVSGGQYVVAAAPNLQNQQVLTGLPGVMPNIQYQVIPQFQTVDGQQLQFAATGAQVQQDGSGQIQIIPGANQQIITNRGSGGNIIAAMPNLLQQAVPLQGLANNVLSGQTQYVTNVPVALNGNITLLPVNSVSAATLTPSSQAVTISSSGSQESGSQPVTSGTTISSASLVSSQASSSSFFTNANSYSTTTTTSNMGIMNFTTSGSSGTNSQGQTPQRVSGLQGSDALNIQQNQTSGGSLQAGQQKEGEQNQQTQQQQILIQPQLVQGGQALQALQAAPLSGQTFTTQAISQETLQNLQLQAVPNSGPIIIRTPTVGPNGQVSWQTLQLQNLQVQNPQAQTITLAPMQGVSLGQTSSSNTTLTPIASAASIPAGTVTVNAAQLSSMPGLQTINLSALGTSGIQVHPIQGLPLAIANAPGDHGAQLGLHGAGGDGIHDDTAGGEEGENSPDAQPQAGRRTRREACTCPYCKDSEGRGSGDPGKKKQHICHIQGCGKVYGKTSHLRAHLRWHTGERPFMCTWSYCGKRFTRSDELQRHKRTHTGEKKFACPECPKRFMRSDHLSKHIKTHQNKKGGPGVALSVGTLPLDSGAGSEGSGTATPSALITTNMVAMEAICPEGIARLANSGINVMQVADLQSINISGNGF
Hepatocyte nuclear factor 6 (Homo sapiens), sequence (Q9UBC0 whole entry, looked up, the tested form may be a part): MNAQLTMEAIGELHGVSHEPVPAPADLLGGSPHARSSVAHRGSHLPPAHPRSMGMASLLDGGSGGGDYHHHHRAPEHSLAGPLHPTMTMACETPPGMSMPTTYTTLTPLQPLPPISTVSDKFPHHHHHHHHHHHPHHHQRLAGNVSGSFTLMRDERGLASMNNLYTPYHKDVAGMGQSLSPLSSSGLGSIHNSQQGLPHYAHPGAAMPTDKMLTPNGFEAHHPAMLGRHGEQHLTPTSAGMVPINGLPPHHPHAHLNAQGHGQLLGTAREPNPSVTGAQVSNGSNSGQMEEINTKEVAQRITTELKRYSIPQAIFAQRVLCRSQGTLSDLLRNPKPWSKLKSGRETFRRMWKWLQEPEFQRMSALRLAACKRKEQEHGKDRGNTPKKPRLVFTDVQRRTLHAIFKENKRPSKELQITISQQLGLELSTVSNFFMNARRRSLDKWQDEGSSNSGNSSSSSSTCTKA
Bile acid receptor (Homo sapiens), sequence (Q96RI1 whole entry, looked up): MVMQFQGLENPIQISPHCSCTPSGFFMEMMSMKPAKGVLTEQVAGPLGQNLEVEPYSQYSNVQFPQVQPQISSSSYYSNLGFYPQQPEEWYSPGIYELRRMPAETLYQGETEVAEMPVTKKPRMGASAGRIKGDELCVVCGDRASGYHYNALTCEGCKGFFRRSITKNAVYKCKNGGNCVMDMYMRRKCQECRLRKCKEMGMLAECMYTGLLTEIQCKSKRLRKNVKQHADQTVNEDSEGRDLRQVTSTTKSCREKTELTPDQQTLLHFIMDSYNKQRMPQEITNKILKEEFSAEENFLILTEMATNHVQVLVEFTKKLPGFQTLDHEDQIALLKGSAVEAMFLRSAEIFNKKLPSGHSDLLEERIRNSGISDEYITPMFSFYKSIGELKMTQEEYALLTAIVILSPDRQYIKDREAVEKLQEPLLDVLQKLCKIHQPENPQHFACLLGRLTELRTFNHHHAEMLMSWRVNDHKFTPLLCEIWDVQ

As to `CCCCC/C=C\C=C\C(=O)OCC`, the concentration at half-maximal activity (AC50) in [1] is 64 µM (active); in [2] it was 79.6 µM (active); in [4], 56.3 µM (active); in test [7], 78.5 µM (active); in [9] it was 46.7 µM (active); in test [10] it was 55.1 µM (active). Further, the AC50 in test [11] was 62.9 µM (active); in test [12], 1.51 µM (active); in test [14], 28.4 µM (active); in test [15], 28.7 µM (active). The compound was classed as inactive in test [3], in test [5], in test [6], in [8], in test [13] and in test [16]. The result in test [17] and in test [18] was inactive.

In the case of `C=CC(=O)OCC(CO)(COC(=O)C=C)COC(=O)C=C`, the compound was called inactive in test [1], in test [3], in [6], in [7], in test [8] and in [12]. Moreover, the call in test [13], in test [14], in [15] and in test [16] was inactive. In addition, the concentration at half-maximal activity (AC50) is 26 µM (active) in test [2]; 7.12 µM (active) in test [4]; 122 µM (active) in [5]; 161 µM (active) in test [9]; 5.67 µM (active) in [10]; 11.9 µM (active) in test [11]. For the same compound, in [18], the AC50 is 100 µM (active).

Take `CCOc1ccc(NC(C)=O)cc1`: the outcome in [1], in test [2], in test [3], in test [4], in [5] and in test [6] was inactive. Besides, the compound was classed as inactive in test [7], in [8], in test [9], in [10], in test [11] and in test [12]. The outcome in test [13], in test [14], in [15], in [16], in test [17] and in [18] was inactive.

For `CCCCCCCCOS(=O)(=O)O`, the outcome in test [1], in test [2], in test [3], in test [4], in test [5] and in test [6] was inactive. Besides, the call in [7], in test [8], in test [9], in test [10], in [19] and in test [11] was inactive. Besides, the result in test [12], in [13], in test [14], in test [15], in test [17] and in test [18] was inactive. For the same compound, the concentration at half-maximal activity (AC50) in [20] is 31.3 µM (active).

The values above are taken from PubChem BioAssay (EPA / NIEHS).
